# Columns and labels:
# Assay in all cases: DAPPL (digital affinity profiling via proximity ligation, sequencing); 10 mM Tris-HCl pH 7.5, 50 mM NaCl, 1 mM DTT, 4% glycerol, room temperature, 30 min; GST-TFs on glutathione beads, 16-mer random dsDNA library, 0.1% formaldehyde crosslink after washing; high values mean tight binding
# FEV = molecular target: T1, FEV (Homo sapiens, UniProt Q99581 1-238); conditions: protein: recombinant; tags: N-terminal GST; dsDNA, one strand shown
# T1 sequence: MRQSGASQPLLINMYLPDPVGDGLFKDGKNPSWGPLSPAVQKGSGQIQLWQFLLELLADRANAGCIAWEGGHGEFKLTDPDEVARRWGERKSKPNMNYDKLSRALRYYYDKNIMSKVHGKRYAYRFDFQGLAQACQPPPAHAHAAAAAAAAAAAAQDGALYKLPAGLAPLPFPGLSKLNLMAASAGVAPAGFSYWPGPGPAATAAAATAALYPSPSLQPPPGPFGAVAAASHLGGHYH
# Summary of the method: (§1)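 Beads coated with glutathione captured GST-fused human transcription factors that had been expressed in yeast, and the factors were then given DNA barcodes and pooled with a tag-only sample. The pools were incubated with 200 nmole of a random double-stranded 16-mer DNA library in Tris/NaCl/DTT/glycerol buffer for 30 min at room temperature, washed, crosslinked with 0.1% formaldehyde and proximity-ligated with BsaI/T4 ligase at 37 °C for 1 h. PCR amplification and Illumina NextSeq500 sequencing came last. Binding signal is each hexamer's read frequency for a factor divided by its frequency for the tag-only sample.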
# ETV5 = ETV5 (Homo sapiens, UniProt P41161 1-510); conditions: protein: recombinant; tags: N-terminal GST; dsDNA, one strand shown
# Summary of the method: as §1
# HSF1 = HSF1 (Homo sapiens, UniProt Q00613 1-529); conditions: protein: recombinant; tags: N-terminal GST; chain copies: 3; dsDNA, one strand shown
# Summary of the method: as §1
# SPIC = molecular target: T2, SPIC (Homo sapiens, UniProt Q8N5J4 1-248); conditions: protein: recombinant; tags: N-terminal GST; dsDNA, one strand shown
# T2 sequence: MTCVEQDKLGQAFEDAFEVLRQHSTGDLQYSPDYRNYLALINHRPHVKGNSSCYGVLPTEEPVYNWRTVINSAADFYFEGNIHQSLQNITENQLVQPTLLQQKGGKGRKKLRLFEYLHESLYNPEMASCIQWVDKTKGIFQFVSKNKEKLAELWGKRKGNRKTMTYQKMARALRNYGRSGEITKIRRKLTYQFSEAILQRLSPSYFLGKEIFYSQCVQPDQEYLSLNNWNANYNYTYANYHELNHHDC
# Summary of the method: as §1
# ELF4 = ELF4 (Homo sapiens, UniProt Q99607 1-663); conditions: protein: recombinant; tags: N-terminal GST; dsDNA, one strand shown
# Summary of the method: as §1
# ELK4 = molecular target: T3, ELK4 (Homo sapiens, UniProt P28324-2 1-405); conditions: protein: recombinant; tags: N-terminal GST; dsDNA, one strand shown
# T3 sequence: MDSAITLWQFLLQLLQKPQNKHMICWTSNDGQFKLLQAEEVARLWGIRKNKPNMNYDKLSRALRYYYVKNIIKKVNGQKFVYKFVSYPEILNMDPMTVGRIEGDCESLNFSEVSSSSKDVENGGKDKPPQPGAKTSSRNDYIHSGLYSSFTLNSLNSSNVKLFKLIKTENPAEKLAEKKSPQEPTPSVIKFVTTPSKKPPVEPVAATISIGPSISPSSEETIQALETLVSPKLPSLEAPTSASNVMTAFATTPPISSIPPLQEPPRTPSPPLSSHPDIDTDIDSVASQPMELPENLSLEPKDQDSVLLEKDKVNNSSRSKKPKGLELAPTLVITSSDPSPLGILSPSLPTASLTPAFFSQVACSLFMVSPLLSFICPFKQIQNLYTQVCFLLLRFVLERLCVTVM
# Summary of the method: as §1
# ETV2 = molecular target: T4, ETV2 (Homo sapiens, UniProt O00321 1-342); conditions: protein: recombinant; tags: N-terminal GST; dsDNA, one strand shown
# T4 sequence: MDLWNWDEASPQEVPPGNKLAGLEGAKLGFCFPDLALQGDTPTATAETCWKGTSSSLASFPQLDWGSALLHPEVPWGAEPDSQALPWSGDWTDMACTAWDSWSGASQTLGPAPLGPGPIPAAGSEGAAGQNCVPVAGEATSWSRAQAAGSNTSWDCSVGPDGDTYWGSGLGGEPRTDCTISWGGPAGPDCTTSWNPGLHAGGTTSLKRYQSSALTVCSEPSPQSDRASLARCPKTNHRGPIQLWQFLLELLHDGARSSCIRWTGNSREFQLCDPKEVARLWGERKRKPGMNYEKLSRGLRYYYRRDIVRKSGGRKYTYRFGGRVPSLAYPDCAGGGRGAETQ
# Summary of the method: as §1
# ELF3 = molecular target: T5, ELF3 (Homo sapiens, UniProt P78545 1-371); conditions: protein: recombinant; tags: N-terminal GST; dsDNA, one strand shown
# T5 sequence: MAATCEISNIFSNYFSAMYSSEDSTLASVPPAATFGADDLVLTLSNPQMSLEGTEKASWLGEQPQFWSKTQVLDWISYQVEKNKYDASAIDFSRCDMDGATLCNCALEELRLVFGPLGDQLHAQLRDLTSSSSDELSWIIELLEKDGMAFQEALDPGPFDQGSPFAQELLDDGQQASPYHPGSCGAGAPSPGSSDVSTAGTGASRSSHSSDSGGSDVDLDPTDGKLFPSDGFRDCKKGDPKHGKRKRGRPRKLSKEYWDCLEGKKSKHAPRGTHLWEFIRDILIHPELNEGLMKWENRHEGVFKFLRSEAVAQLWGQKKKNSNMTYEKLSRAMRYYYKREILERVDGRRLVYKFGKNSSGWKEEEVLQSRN
# Summary of the method: as §1
# CRX = CRX (Homo sapiens, UniProt O43186 1-299); conditions: protein: recombinant; tags: N-terminal GST; dsDNA, one strand shown
# Summary of the method: as §1
# ETV1 = ETV1 (Homo sapiens, UniProt P50549 1-477); conditions: protein: recombinant; tags: N-terminal GST; dsDNA, one strand shown
# Summary of the method: as §1
# ERF = molecular target: T6, ERF (Homo sapiens, UniProt P50548 1-548); conditions: protein: recombinant; tags: N-terminal GST; dsDNA, one strand shown
# T6 sequence: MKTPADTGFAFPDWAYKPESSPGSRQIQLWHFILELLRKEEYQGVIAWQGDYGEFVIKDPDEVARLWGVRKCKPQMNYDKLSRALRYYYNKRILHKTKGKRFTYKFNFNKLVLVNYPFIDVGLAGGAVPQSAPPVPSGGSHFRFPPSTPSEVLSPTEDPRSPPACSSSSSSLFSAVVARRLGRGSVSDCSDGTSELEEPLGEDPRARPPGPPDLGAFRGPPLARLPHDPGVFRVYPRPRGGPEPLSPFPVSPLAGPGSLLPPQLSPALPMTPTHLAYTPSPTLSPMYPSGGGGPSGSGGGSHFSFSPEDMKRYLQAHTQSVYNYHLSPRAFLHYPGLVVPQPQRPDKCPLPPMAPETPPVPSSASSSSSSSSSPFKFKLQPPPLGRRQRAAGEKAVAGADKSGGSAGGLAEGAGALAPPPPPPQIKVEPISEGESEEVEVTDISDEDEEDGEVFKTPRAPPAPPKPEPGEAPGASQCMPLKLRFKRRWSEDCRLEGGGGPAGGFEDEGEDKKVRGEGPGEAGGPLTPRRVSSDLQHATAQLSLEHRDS
# Summary of the method: as §1
# ETV3L = molecular target: T7, ETV3L (Homo sapiens, UniProt Q6ZN32 1-361); conditions: protein: recombinant; tags: N-terminal GST; dsDNA, one strand shown
# T7 sequence: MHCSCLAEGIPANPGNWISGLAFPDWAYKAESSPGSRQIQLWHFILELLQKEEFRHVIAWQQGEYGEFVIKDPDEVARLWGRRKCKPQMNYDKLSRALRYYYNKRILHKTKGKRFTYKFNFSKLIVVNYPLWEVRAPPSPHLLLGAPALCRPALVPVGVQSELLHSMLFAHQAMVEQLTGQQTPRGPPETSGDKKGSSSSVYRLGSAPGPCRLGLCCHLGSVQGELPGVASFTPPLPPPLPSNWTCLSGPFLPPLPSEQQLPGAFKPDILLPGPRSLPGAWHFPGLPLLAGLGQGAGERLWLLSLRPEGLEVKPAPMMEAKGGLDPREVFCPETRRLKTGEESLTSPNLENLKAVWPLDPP
# Summary of the method: as §1
# ETS2 = molecular target: T8, ETS2 (Homo sapiens, UniProt P15036 1-469); conditions: protein: recombinant; tags: N-terminal GST; dsDNA, one strand shown
# T8 sequence: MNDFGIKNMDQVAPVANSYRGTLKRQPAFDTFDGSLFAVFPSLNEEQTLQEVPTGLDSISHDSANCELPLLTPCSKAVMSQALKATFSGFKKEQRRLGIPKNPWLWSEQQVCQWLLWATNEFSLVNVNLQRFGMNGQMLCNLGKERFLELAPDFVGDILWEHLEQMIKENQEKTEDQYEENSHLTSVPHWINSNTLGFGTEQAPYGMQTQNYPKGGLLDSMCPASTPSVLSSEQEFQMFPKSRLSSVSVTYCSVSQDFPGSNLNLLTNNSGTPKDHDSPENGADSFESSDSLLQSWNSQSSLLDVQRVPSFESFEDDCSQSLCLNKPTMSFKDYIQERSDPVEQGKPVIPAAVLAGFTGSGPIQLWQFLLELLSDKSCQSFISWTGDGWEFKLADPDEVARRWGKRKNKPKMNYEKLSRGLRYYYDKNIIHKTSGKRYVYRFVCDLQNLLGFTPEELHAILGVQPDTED
# Summary of the method: as §1
# SPDEF = molecular target: T9, SPDEF (Homo sapiens, UniProt O95238 1-335); conditions: protein: recombinant; tags: N-terminal GST; dsDNA, one strand shown
# T9 sequence: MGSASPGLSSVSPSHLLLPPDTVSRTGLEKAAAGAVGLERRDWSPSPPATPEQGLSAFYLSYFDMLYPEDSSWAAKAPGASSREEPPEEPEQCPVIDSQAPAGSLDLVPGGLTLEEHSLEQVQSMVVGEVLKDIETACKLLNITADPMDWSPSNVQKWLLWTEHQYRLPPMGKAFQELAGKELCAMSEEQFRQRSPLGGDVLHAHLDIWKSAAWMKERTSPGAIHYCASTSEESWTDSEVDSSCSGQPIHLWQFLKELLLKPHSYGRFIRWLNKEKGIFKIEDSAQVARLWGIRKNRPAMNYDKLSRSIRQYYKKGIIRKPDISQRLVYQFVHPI
# Summary of the method: as §1
# ETV7 = molecular target: T10, ETV7 (Homo sapiens, UniProt Q9Y603 1-341); conditions: protein: recombinant; tags: N-terminal GST; dsDNA, one strand shown
# T10 sequence: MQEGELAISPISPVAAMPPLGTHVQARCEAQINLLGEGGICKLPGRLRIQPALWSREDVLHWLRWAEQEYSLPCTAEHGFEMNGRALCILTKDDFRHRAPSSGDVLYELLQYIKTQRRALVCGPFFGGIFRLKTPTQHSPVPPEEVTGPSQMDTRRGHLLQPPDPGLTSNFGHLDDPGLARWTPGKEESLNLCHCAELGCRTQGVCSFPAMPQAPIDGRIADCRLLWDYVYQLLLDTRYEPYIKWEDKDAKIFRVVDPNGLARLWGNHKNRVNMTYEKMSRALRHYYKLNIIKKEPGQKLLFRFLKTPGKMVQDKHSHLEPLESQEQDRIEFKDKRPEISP
# Summary of the method: as §1
# ELF5 = molecular target: T11, ELF5 (Homo sapiens, UniProt Q9UKW6-2 1-255); conditions: protein: recombinant; tags: N-terminal GST; dsDNA, one strand shown
# T11 sequence: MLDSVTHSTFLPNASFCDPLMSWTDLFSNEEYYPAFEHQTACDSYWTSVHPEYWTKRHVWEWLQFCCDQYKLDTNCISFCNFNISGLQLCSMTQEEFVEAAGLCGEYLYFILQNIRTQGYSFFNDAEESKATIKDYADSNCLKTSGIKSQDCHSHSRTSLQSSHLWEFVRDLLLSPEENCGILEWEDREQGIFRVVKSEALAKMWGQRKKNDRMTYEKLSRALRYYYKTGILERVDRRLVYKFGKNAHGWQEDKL
# Summary of the method: as §1
# ETV3 = molecular target: T12, ETV3 (Homo sapiens, UniProt P41162-2 1-143); conditions: protein: recombinant; tags: N-terminal GST; dsDNA, one strand shown
# T12 sequence: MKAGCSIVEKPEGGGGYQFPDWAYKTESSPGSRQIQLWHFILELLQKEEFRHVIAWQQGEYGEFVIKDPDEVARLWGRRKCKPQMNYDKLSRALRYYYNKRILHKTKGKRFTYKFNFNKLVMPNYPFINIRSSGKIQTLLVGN
# Summary of the method: as §1
# ETV6 = ETV6 (Homo sapiens, UniProt P41212 1-452); conditions: protein: recombinant; tags: N-terminal GST; dsDNA, one strand shown
# Summary of the method: as §1
# Chain of ELF4 (Q99607 whole entry): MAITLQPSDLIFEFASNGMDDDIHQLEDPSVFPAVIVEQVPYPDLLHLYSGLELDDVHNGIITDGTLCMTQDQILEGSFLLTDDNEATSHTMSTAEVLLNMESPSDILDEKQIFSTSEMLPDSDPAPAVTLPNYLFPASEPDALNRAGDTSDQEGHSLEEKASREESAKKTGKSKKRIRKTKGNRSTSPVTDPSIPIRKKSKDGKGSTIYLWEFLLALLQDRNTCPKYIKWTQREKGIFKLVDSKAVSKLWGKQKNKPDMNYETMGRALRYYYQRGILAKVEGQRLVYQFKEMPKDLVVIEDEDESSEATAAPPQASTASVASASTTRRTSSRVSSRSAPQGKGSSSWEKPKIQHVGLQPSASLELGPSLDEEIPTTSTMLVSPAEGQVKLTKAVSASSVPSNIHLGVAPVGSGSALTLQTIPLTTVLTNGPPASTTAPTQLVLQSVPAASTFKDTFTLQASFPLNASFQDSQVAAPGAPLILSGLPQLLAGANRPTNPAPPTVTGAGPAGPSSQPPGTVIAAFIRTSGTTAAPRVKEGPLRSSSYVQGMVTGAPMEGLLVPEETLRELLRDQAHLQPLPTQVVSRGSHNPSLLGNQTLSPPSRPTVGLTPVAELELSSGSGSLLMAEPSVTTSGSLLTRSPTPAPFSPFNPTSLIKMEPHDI
# Chain of ETV5 (P41161 whole entry): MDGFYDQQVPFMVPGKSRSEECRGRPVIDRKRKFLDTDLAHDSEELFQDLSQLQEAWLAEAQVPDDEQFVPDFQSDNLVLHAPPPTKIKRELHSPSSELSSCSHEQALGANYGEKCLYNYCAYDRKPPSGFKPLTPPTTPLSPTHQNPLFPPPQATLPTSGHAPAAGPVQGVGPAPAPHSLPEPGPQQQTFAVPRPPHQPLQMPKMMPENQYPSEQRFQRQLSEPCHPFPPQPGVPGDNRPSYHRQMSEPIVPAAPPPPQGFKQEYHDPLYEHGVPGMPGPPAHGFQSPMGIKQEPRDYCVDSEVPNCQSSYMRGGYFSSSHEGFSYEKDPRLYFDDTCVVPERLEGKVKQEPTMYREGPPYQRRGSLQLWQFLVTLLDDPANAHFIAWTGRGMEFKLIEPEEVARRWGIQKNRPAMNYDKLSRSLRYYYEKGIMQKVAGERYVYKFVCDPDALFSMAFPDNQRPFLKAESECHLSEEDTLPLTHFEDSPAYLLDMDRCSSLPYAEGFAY
# Chain of ETV6 (P41212 whole entry): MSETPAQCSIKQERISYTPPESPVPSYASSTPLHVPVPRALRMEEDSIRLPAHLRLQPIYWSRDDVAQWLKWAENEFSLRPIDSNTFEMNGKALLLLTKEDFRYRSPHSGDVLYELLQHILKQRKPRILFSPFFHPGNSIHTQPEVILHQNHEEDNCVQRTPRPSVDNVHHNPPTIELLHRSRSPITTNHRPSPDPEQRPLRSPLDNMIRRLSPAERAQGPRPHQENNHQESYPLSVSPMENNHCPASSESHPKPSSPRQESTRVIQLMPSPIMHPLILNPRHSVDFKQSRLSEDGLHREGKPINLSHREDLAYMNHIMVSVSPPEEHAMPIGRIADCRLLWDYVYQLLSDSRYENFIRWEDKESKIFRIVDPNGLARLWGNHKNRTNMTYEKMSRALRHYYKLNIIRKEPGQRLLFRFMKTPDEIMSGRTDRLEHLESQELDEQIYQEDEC
# Chain of ETV1 (P50549 whole entry): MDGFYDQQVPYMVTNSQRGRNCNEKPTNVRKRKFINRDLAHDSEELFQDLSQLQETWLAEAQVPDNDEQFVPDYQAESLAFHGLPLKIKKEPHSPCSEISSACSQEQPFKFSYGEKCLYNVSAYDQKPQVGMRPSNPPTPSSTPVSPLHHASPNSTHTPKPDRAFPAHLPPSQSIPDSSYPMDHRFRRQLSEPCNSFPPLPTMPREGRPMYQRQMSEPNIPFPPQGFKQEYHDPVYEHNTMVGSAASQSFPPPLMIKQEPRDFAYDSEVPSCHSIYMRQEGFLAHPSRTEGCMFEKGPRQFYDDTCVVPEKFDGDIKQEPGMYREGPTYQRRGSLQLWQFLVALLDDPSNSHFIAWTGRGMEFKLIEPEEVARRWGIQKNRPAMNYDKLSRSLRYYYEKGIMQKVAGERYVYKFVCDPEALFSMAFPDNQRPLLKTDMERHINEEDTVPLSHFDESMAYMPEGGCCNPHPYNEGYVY
# Chain of HSF1 (Q00613 whole entry): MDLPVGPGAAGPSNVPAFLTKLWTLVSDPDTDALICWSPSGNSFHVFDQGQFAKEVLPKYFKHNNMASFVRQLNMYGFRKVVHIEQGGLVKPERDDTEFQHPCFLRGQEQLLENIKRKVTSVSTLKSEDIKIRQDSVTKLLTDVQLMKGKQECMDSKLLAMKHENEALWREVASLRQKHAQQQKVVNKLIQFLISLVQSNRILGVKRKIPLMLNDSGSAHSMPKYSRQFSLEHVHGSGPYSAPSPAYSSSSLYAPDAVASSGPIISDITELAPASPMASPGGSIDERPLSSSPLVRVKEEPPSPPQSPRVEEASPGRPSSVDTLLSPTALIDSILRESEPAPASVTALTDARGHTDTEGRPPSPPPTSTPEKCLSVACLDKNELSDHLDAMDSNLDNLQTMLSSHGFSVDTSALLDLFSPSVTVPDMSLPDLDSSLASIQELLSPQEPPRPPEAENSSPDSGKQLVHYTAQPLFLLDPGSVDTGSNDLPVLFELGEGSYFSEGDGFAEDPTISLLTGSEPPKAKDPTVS
# Chain of CRX (O43186 whole entry): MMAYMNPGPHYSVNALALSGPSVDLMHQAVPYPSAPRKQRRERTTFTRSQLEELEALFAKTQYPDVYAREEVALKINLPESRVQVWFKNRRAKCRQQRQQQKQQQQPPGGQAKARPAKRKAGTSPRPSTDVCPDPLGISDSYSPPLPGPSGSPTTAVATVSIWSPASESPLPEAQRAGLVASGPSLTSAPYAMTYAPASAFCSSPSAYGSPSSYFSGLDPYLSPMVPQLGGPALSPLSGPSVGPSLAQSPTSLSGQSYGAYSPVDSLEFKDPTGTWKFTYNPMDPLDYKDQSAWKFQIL
sequence,measurement,setting,value
TGGCAA,binding signal,FEV,"1.17 fold enrichment (6-mer frequency, TF over GST control)"
same,binding signal,ETV5,"1.18 fold enrichment (6-mer frequency, TF over GST control)"
same,binding signal,HSF1,"1.18 fold enrichment (6-mer frequency, TF over GST control)"
same,binding signal,SPIC,"1.13 fold enrichment (6-mer frequency, TF over GST control)"
same,binding signal,ELF4,"1.21 fold enrichment (6-mer frequency, TF over GST control)"
same,binding signal,ELK4,"1.19 fold enrichment (6-mer frequency, TF over GST control)"
same,binding signal,ETV2,"1.11 fold enrichment (6-mer frequency, TF over GST control)"
same,binding signal,ELF3,"1.03 fold enrichment (6-mer frequency, TF over GST control)"
same,binding signal,CRX,"1.07 fold enrichment (6-mer frequency, TF over GST control)"
same,binding signal,ETV1,"1.16 fold enrichment (6-mer frequency, TF over GST control)"
same,binding signal,ERF,"1.21 fold enrichment (6-mer frequency, TF over GST control)"
same,binding signal,ETV3L,"1.23 fold enrichment (6-mer frequency, TF over GST control)"
same,binding signal,ETS2,"1.14 fold enrichment (6-mer frequency, TF over GST control)"
same,binding signal,SPDEF,"1 fold enrichment (6-mer frequency, TF over GST control)"
same,binding signal,ETV7,"1.16 fold enrichment (6-mer frequency, TF over GST control)"
same,binding signal,ELF5,"1.16 fold enrichment (6-mer frequency, TF over GST control)"
same,binding signal,ETV3,"1.12 fold enrichment (6-mer frequency, TF over GST control)"
same,binding signal,ETV6,"1.28 fold enrichment (6-mer frequency, TF over GST control)"
